This is an account of results in PubChem BioAssay (NCATS).

Inconclusive results are not listed. The source made the active and inactive calls. Unless noted, calls come from the whole dose curve; as a rule, active = well fitted curve in the direction sought with a large enough effect; inconclusive = small, poorly fitted or top-dose-only effect, or another doubt; inactive = no such curve, though single readings can be large; an effect the other way counts as inactive or inconclusive.

Test [1] can be described thus: qHTS Assay for Lipid Storage Modulators (AID 1519; calls by dose curve; for activity change, negative = inhibition: % is set by controls: 0 for no effect and ±100 for the full control effect). To be noted: Drosophila S3 cells, BODIPY lipid droplet/cell ratio, laser cytometry, cells loaded with oleic acid. In a few lines: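 Cells seeded at 5,000 per well were treated with compounds over a concentration series and loaded with oleic acid (400 uM, as added). Lipid droplet fluorescence (488 nm excitation, 500-530 nm channel) was read by laser-scanning cytometry and normalized to 20 uM Triacsin C.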
A general note: In qHTS, concentration-response curves come from the screen itself.

Test [2] addresses Cytochrome P450 3A4 (Homo sapiens) (UniProt P08684). As to the kind of experiment: qHTS Assay for Activators of Cytochrome P450 3A4 (AID 885). Note: nearly all actives have a fitted effect of over 65% in size. To be noted: recombinant CYP3A4, Luciferin-PPXE luminescence, 60 min; series mostly up to 57.1 µM. In a few lines:
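20nM CYP3A4 + 25uM Luciferin-PPXE (=KM), 200mM KPO4; cpd 10 min RT; NADPH regen, 60 min RT; stop w/ detection buffer, 20 min; luminescence. Normalized to 57 uM ketoconazole.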

A short description of test [3]: qHTS Assay for Identification of Small Molecule Antagonists for NFkB Signaling Pathway (AID 895; active = well fitted inhibition curve with a large enough effect in the signal ratio, with a control signal flat, not every such curve was filed as active; the % refers to the signal ratio; note: % is set by controls: 0 for no effect and ±100 for the full control effect). The note with it: NFkB beta-lactamase reporter cells, FRET ratio 460/530, stimulated with 10 pM TNF alpha; series mostly up to 38.3 µM. In a few lines:
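Beta-lactamase reporter read-out (460 and 530 nm emission ratio, 405 nm excitation, 2 hrs substrate loading RT) after 5 hr stimulation with 10 pM TNF alpha in compound-treated NFkB-bla ME-180 cells in low-serum medium.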

Test [4] can be described thus: qHTS Assay for Identification of Small Molecule Agonists for Thrombopoietin (TPO) Signaling Pathway (AID 917). Note: potency is the fitted concentration of half-maximal effect. The note with it: TPO signaling pathway reporter cells, agonist qHTS; stimulated with TPO at its EC50. In a few lines: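 Luminescence from a Glycoprotein IIb promoter–driven luciferase reporter served as read-out in murine Ba/F3 cells carrying the human TPO receptor. Cells, deprived of IL-3 overnight, received compounds with 26 pM TPO and were incubated 24 hrs at 37 C.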

Test [5] addresses Muscarinic acetylcholine receptor M1 (Rattus norvegicus) (UniProt P08482). As to the kind of experiment: qHTS Assay for Antagonists of Acetylcholine Muscarinic M1 Receptor: Measurement of IP-One Response (AID 944). Note: nearly all actives have a fitted effect of over 75% in size. To be noted: CHO-M1 cells, IP-One HTRF, antagonist mode; series mostly up to 46.1 µM. In a few lines:
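CHO cells expressing rat M1 receptor, recovered overnight, were pre-incubated 10 min with compound, then stimulated 30 min with carbachol at EC80 (200 nM) in LiCl-containing buffer, pH 7.4. IP1 accumulation was read by HTRF (620/665 nm).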

Test [6] deals with Pyruvate kinase (Leishmania mexicana) (UniProt Q27686). As to the kind of experiment: qHTS Validation Assay for Inhibitors of Leishmania Mexicana Pyruvate Kinase (AID 945).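 Note: 0% = DMSO only neutral control wells.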 To be noted: purified L. mexicana pyruvate kinase, enzyme activity, E451W mutant enzyme; series mostly up to 57.5 µM. In a few lines: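 Luminescent ATP detection (PKLight) after a 1 h room-temperature reaction of 0.2 nM LmPYK E451W mutant with 0.5 mM PEP and 0.1 mM ADP at pH 7.2. Activity is normalized to DMSO-only control wells.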
Pyruvate kinase (Leishmania mexicana), sequence (Q27686 2-499 E452W): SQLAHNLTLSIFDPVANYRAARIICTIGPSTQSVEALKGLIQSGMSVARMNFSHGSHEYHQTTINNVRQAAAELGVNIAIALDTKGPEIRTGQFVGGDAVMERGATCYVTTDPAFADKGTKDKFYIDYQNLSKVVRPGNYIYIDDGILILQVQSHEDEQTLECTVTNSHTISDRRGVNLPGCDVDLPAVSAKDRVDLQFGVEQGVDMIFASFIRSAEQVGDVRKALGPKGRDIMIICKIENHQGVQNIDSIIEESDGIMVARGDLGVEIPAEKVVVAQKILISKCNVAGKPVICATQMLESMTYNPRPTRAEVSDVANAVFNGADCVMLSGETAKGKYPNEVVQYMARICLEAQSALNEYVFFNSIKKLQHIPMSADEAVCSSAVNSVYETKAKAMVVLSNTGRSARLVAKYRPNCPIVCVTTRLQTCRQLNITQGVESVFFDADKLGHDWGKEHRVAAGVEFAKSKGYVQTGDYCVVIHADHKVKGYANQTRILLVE

The target in test [7] is Pyruvate kinase PKM (Homo sapiens) (UniProt P14618). As to the kind of experiment: qHTS Assay for Activators of Human Muscle Pyruvate Kinase (AID 954; active = well fitted curve in the direction sought with a large enough effect, not every such curve was filed as active;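 note: 0% = uninhibited enzyme and -100% = no enzyme or full thiadiazolimine inhibition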). To be noted: purified human muscle pyruvate kinase, luciferase-coupled luminescence, 1 h; series mostly up to 57.5 µM. In a few lines:
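Luminescence from a luciferase ATP-detection/stop reagent reported PKM2 activity. Reactions contained 0.1 nM purified human enzyme, 0.5 mM PEP, 0.1 mM ADP and 7 mM MgCl2 at pH 7.2, run 1 h at RT.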

The target in test [8] is Alpha-galactosidase A (Homo sapiens) (UniProt P06280). As to the kind of experiment: Counterscreen for Glucocerebrosidase Inhibitors: qHTS Assay for Human alpha-Galactosidase at pH 4.5 (AID 992). Note: 0% is about no effect. The note with it: purified enzyme, fluorogenic substrate; series mostly up to 76.9 µM. In a few lines: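 Enzyme at 2 nM final was combined with compound (0.7 nM to 77 uM) and 80 uM 4-methylumbelliferyl alpha-D-galactopyranoside in 50 mM citric acid, 0.005% Tween-20, pH 4.5. After 20 min at room temperature, fluorescence was read (Ex 365/Em 440 nm); AC50 came from Hill fits.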
Alpha-galactosidase A (Homo sapiens), sequence (P06280 whole entry, looked up): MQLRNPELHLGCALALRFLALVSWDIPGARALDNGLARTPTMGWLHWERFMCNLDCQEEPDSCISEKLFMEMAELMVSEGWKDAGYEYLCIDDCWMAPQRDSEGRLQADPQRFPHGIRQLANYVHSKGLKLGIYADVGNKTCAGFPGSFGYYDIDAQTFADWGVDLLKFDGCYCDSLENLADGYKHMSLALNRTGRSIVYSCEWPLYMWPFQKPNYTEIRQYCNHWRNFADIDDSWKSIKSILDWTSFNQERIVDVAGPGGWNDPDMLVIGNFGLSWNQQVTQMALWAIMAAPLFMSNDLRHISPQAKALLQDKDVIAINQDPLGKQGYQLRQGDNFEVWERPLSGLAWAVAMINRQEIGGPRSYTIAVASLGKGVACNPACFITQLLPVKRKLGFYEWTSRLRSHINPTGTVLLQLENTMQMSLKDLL
(In general: Counterscreens check selectivity or assay interference.)

Test [9] addresses alpha-glucosidase (Oryza sativa, rice) (UniProt Q653V4). As to the kind of experiment: Counterscreen for Glucocerebrosidase Inhibitors: qHTS Assay for Rice alpha-Glucosidase at pH 5.0 (AID 997).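 Note: 0% = full activity with enzyme and -100% = basal without enzyme.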 To be noted: rice alpha-glucosidase enzyme activity; series mostly up to 76.9 µM. In a few lines: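 Rice alpha-glucosidase (4 nM final) with 400 uM 4-methylumbelliferyl-alpha-D-glucopyranoside in citrate buffer pH 5.0, 20 min at room temperature, stopped at pH 10; fluorescence 365/440 nm, compounds 0.7 nM–77 uM, AC50 from Hill fits.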

Test [10] is described as follows: Validation of Assay for Modulators of Lamin A Splicing (AID 1459; active = well fitted curve in the direction sought with a large enough effect in the signal ratio; the % refers to the signal ratio;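 note: cells exposed to compound for two days before reading; 0% is about no effect; ratio rise marks activators and ratio drop marks inhibitors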). The note with it: Lamin A splicing dual RFP/GFP fluorescence reporter; series mostly up to 9.22 µM. In a few lines:
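HeLa S3 lamin A-EGFP/DsRed2 stable clone, 600 cells/well, Opti-MEM 2% FBS; compounds by pin tool; 48 hrs, 37 °C/5% CO2; Acumen 488 nm scan, objects 10-100 um; GFP/RFP intensity ratio.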

Test [11] deals with DNA repair nuclease/redox regulator APEX1 (Homo sapiens) (UniProt P27695). Briefly: qHTS Validation Assay for Inhibitors of the Human Apurinic/apyrimidinic Endonuclease 1 (APE1) (AID 1705;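 note: TAMRA fluorescence gain over two minutes as APE1 cuts a quenched THF abasic duplex; % is set by controls: 0 for no effect and ±100 for the full control effect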). The note with it: purified APE1 endonuclease activity, fluorescence, titration; series mostly up to 57.1 µM. In a few lines:
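qHTS, 1536-well. APE1 + cpd 15 min RT → 50 nM TAMRA/BHQ-2 THF-abasic dsDNA substrate → kinetic fluorescence, 3 reads/60 s; delta(read3−read1) = reaction progress. No-enzyme buffer = negative control.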

Test [12] in a line: Counterscreen for APE1 Inhibitors: Fluorescent Dye Displacement Validation Assay (AID 1707).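 Note: plate controls were ThO with dsDNA and no compound for no effect and ThO without dsDNA for full effect.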 The note with it: fluorescent dye displacement from DNA; series mostly up to 57.1 µM. In a few lines:
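Thiazole Orange displacement from dsDNA: 250 nM ThO with 50 nM TAMRA-labelled abasic-site (tetrahydrofuran) duplex in 50 mM Tris-HCl pH7.5, 50mM NaCl, 2 mM MgCl2, 0.01% Tween-20. Loss of endpoint fluorescence (ex 480 nm, em 540 nm) flags DNA binders.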

The target in test [13] is Endonuclease 4 (Escherichia coli (strain K12)) (UniProt P0A6C1). Briefly: Counterscreen for APE1 Inhibitors: qHTS Validation Assay for Inhibitors of Endonuclease IV (AID 1708). Note: % is set by controls: 0 for no effect and ±100 for the full control effect. The note with it: E. coli endonuclease IV, DNA cleavage fluorescence; series mostly up to 57.1 µM. In a few lines:
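Enzymatic AP-site incision assay using a double-stranded THF substrate labelled with TAMRA and BHQ-2; released fluorescence signals activity. Enzyme 2 nM, substrate 50 nM, 15 min compound preincubation.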

A short description of test [14]: qHTS for differential inhibitors of proliferation of Plasmodium falciparum line GB4 (AID 1816).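 Note: parasite growth measured after 72 h incubation; 0% = vehicle DMSO and -100% = reference inhibitor.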 The note with it: series mostly up to 28.7 µM.
Test [15] can be described thus: qHTS for differential inhibitors of proliferation of Plasmodium falciparum line 3D7 (AID 1876).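 Note: parasite growth measured after three days of culture; 0% = vehicle wells and -100% = reference inhibitor wells.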 To be noted: P. falciparum 3D7 proliferation inhibition; series mostly up to 28.7 µM.
Test [16] in a line: qHTS for differential inhibitors of proliferation of Plasmodium falciparum line D10 (AID 1877).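 Note: parasites grown with compound for 72 h before DNA staining; plate controls were vehicle wells for no effect and reference inhibitor wells for full effect.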 To be noted: series mostly up to 28.7 µM.
Test [17] can be described thus: Confirmation and Secondary Assay for Modulators of Hemoglobin Beta Chain Splicing at IVS2 654 locus (AID 910).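 Note: HeLa cells stably carrying EGFP split by mutant beta-globin IVS2-654 intron; % of control where 0% means no effect.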 To be noted: HeLa EGFP-654 splicing reporter, GFP fluorescence, 48 h; series mostly up to 46.1 µM. In a few lines:
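Readout: per-well total peak green fluorescence (488 nm ex, 500–520 nm em) from objects 5–250 µm, reflecting correct splicing of an EGFP-654 reporter. Compounds were applied for 2 days at 37 °C to overnight-plated HeLa EGFP-654 cells; controls were DMSO and 500 nM IVS2-654 PNA.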

A short description of test [18]: Confirmation and Secondary Assay for Modulators of Hemoglobin Beta Chain Splicing at IVS2 705 locus (AID 930).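 Note: HeLa cells stably expressing the EGFP-705 splicing reporter; GFP fluorescence per well restored by corrected splicing of the IVS2-705 intron in EGFP; % of control where 0% means no effect.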 To be noted: HeLa EGFP-705 splicing reporter, GFP fluorescence, 48 h; series mostly up to 46.1 µM. In a few lines:
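Read-out: total peak GFP fluorescence per well (488 nm excitation, 500-520 nm emission) by laser-scanning cytometry. Cells: HeLa EGFP-705 splicing reporter, 2 days compound exposure in Optimem/2% FCS.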

Test [19] addresses Cytochrome P450 3A4 (Homo sapiens) (UniProt P08684). Briefly: qHTS Assay for Inhibitors and Substrates of Cytochrome P450 3A4 (AID 884). Note: nearly all actives have a fitted effect of over 50% in size. Note: potency is the fitted concentration of half-maximal effect. The note with it: recombinant CYP3A4, Luciferin-PPXE luminescence; series mostly up to 57.1 µM. In a few lines:
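20 nM human CYP3A4 with 25 uM Luciferin-PPXE (at KM) in 200 mM KPO4, preincubated 10 min with compound; NADPH regeneration started a 60 min RT reaction. Luciferin detected by luminescence, normalized to 57 uM ketoconazole as full inhibition.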

Test [20] deals with Cytochrome P450 2C19 (Homo sapiens) (UniProt P33261). As to the kind of experiment: qHTS Assay for Inhibitors and Substrates of Cytochrome P450 2C19 (AID 899). Note: % is set by controls: 0 for no effect and ±100 for the full control effect; nearly all actives have a fitted effect of over 60% in size. The note with it: recombinant CYP2C19, luciferin-H EGE luminescence; series mostly up to 11.4 µM. In a few lines: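 5nM enzyme + 10uM Luciferin-H EGE (=KM), 50mM KPO4; cpd pin-transferred, 10 min 37C; NADPH regen, 60 min 37C; stopped w/ luciferin detection reagent, 20 min; luminescence. Normalized to 57uM ketoconazole (AC100).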
Cytochrome P450 2C19 (Homo sapiens), sequence (P33261 whole entry, looked up): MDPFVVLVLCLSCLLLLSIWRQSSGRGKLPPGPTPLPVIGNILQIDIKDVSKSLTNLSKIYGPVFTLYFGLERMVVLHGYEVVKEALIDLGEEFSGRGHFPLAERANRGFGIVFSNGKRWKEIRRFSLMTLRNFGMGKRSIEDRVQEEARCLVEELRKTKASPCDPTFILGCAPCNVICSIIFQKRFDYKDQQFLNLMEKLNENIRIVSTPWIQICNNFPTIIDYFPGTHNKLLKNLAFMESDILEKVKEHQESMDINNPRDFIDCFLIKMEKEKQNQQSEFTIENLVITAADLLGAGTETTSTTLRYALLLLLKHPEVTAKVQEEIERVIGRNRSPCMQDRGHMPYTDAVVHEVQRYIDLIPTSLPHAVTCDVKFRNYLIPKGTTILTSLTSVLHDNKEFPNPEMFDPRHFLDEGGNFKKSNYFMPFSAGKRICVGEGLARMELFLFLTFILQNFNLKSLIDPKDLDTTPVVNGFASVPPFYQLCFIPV

[21] abbreviates: measured here: cell count channel max response.
Where [22] appears, read: measured here: lipid channel max response.

Cytochrome P450 3A4 (Homo sapiens), sequence (P08684 whole entry, looked up): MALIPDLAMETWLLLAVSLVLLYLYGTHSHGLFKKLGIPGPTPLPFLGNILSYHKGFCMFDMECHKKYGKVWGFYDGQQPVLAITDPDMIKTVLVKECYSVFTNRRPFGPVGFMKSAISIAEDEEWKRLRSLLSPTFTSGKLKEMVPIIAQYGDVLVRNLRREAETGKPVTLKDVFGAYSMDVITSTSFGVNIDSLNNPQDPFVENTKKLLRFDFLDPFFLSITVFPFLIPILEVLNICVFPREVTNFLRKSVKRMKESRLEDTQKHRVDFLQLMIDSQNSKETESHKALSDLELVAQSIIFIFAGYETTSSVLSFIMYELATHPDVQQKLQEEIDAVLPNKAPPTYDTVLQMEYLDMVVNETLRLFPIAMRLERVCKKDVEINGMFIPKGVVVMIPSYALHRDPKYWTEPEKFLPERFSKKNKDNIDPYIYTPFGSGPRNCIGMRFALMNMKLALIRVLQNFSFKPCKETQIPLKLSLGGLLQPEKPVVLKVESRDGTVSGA
DNA repair nuclease/redox regulator APEX1 (Homo sapiens), sequence (P27695 whole entry, looked up): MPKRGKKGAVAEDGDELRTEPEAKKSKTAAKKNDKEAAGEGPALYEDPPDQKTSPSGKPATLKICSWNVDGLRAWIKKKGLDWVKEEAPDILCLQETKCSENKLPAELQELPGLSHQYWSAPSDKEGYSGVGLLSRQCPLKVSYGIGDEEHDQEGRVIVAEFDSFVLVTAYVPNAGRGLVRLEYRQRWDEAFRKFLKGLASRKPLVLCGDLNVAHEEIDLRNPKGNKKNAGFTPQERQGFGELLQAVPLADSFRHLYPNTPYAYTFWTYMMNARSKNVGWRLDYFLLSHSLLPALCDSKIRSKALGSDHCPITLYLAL
Muscarinic acetylcholine receptor M1 (Rattus norvegicus), sequence (P08482 whole entry, looked up): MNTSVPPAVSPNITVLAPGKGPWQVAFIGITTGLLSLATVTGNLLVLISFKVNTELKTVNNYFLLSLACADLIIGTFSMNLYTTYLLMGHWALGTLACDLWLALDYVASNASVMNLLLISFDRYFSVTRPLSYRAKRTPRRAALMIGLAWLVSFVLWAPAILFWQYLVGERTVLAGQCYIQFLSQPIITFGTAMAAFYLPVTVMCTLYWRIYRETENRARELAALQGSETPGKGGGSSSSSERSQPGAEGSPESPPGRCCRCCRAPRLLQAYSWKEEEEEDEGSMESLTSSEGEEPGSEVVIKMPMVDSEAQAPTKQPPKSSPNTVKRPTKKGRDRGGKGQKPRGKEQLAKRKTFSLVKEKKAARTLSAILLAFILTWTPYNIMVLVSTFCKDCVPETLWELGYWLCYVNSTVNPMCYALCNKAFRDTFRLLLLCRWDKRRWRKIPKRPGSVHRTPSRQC
Pyruvate kinase PKM (Homo sapiens), sequence (P14618 whole entry, looked up): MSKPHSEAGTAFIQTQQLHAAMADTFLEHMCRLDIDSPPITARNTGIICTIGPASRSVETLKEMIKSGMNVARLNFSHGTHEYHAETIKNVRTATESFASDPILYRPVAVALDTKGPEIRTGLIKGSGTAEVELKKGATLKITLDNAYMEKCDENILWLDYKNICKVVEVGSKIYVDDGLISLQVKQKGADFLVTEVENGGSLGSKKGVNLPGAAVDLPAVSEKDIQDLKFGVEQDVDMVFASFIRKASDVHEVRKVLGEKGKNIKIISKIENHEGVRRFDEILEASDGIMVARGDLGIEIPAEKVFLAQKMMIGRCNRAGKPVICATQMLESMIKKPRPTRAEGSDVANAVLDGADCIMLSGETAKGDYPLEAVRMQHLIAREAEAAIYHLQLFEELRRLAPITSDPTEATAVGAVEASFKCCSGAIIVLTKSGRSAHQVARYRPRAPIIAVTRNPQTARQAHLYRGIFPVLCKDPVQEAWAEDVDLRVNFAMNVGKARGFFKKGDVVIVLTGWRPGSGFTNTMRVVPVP

With `C[C@H]1C[C@@H]2[C@@H]([C@@H](O)C[C@@]3(C)[C@H]2CC[C@]3(O)C(=O)CO)[C@@]2(C)C=CC(=O)C=C12`, the activity change, negative = inhibition in test [1] (at 25.7 µM (top of the series)) was -1.2% (inactive). Further, the max response in test [1] (setting [21]) is -15.5%; in test [1] (setting [22]), -14.8%.

With `O=c1c2ccccc2nc2n1CCc1c-2[nH]c2ccccc12`, the outcome in test [2], in [3], in [5], in test [6], in test [7] and in [8] was inactive. For the same compound, the compound was called inactive in [9], in [10], in [11], in test [12], in [13] and in [14]. Also, the outcome in test [15] and in test [16] was inactive. Further, the Potency in [4] is 0.316 µM (active). The activity change, negative = inhibition in [1] (at 57.5 µM (top of the series)) was 1.95% (inactive). The max response in test [1] (setting [21]) was determined as 45%; in test [1] (setting [22]) it was 50%.

`Nc1ccc(S(=O)(=O)Nc2ncccn2)cc1`: the result in [17] and in test [18] was inactive. Also, in test [1] (at 25.7 µM (top of the series)), the activity change, negative = inhibition was 0.373% (inactive). The max response in test [1] (setting [21]) was -6.66%; in test [1] (setting [22]), -7.25%.

For `COc1c(N2C[C@@H]3CCCN[C@H]3C2)c(F)cc2c(=O)c(C(=O)O)cn(C3CC3)c12`, the Potency result in test [19] is “inactive”. Moreover, the call in test [17] and in [18] was inactive.

In the case of `CC[C@H](CO)Nc1nc(NCc2ccccc2)c2ncn(C(C)C)c2n1`, the activity change, negative = inhibition in test [1] (at 57.5 µM (top of the series)) is 2.75% (inactive). Moreover, the results for the max response in [1] (setting [21]) and in [1] (setting [22]) were 73% and 78.1%, respectively. For the same compound, the result in test [11], in test [12] and in test [13] was inactive.

`CC[C@@]1(O)C(=O)OCc2c1cc1n(c2=O)Cc2cc3cc(O)ccc3nc2-1`: the outcome in test [18] was inactive. Moreover, in test [1] (at 57.5 µM (top of the series)), the activity change, negative = inhibition is -14.2% (inactive). Further, the max response in test [1] (setting [21]) was -6.87%; in test [1] (setting [22]), -17.5%.

On to `Cc1coc2c1C(=O)C(=O)c1c-2ccc2c1CCCC2(C)C`, for which, in test [19], the Potency result is “inactive”. Also, the compound was classed as inactive in test [17] and in [18]. Besides, the activity change, negative = inhibition in test [1] (at 57.5 µM (top of the series)) was 6.48% (inactive). Also, the max response in test [1] (setting [21]) came out at 16.1%; in [1] (setting [22]) it was 23.2%.

Regarding `CC(C)c1ccc(Cn2ccc3c4c(N)nc(NC5CC5)nc4ccc32)cc1`, the Potency in [19] is 6.31 µM (active). For the same compound, the result in [2] was inactive.

For the compound `O=C(O)c1ccc2cc(-c3ccc(O)c(C45CC6CC(CC(C6)C4)C5)c3)ccc2c1`, the Potency in test [19] was 31.6 µM (active). In test [2], the outcome was inactive.

As to `O=C(O)[C@H](Cc1c[nH]c2ccccc12)N1C(=O)c2ccccc2C1=O`, the result in test [20] was inactive.
